Screens from PubChem BioAssay.
CRFR2-BP ag – agonists of human CRF-binding protein/CRF-R2 receptor complex; HEK293 CRF-R2/CRF-BP, calcium dye fluorescence (FLIPR); percent of saturating CRF peptide response; activation, % at 13.2 µM; 350,000 tested, 0.46% active; AID 588473;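 active = activation of at least 50%, plus an integration ratio under a set limit after plate pattern correction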;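 also: plate controls were neutral control wells without compound for no effect and CRF at EC100 for full effect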
FAS TE block – FAS thioesterase (human) inhibition. P49327. recombinant FAS-TE, OMFH fluorogenic substrate, fluorescence endpoint. inhibition, % at 15 µM. 360,000 tested, 0.67% active;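 active = compounds whose normalised, plate-corrected inhibition of enzyme fluorescence in the single-dose primary screen is 50% or more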;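 also: 0% = DMSO with enzyme and 100% = substrate without enzyme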
PfGluPho inh – PfG6PD (Plasmodium falciparum) enzyme inhibition | inhibition, % at 20 µM | PfGluPho enzyme, NADPH resazurin-diaphorase fluorescence | 350,000 tested, 0.78% active;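 active = inhibition reaching at least a set limit at 20 µM in the primary screen, cut at about 59% in these data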;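 also: 0% = DMSO wells with substrate and 100% = DMSO wells lacking glucose-6-phosphate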
H9c2 protect – protects H9c2 cardiomyocytes from peroxide injury. protection from H2O2 cell death, % at 20 µM. H2O2 injury protection, ATPLite, 2 h. 360,000 tested, 0.63% active;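 active = compounds giving at least 50% protection of heart cells from peroxide-induced death in the single-dose screen, raw or plate-pattern-corrected value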;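 also: 0% = DMSO wells with peroxide and 100% = DMSO wells without peroxide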
aDG glyco act – alpha-DG glycosylation activation | activation, % at 10 µM | Pro5-aDG cells, alpha-DG glycosylation AlphaScreen (IIH6); 0% Pro5, 100% B10-LARGE cell signal | 360,000 tested, 0.22% active;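 active = activation of at least 8% versus controls, or a plate z-score of at least 8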;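 also: Pro5 are CHO cells carrying HIG-tagged alpha-DG that lacks glycosylation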
CRFR2-BP antag – blocks CRF-induced signaling of the CRF-BP/CRF-R2 complex; 350,000 tested, 0.59% active; inhibition, % at 11.8 µM; AID 588475; HEK293 CRF-R2/CRF-BP, CRF-induced calcium fluorescence;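 active = inhibition of the ligand-induced calcium signal above about 50% at the single tested concentration, limit read from the data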
* hit, by the source's call; x = no result shown. In the library only some 3.2% were active in any assay of this set; here they are far more common.

SMILES	CRFR2-BP ag	FAS TE block	PfGluPho inh	H9c2 protect	aDG glyco act	CRFR2-BP antag
CC(C)c1c(C(=O)N/N=C/c2ccc(C(F)(F)F)cc2)nnn1-c1nonc1N	17.4	15.6	15.3	-6.9	1.1	-79.5
O=C(N/N=C/c1nn(-c2ccccc2)cc1-c1ccccc1)c1ccncc1	0.6	-1.2	11.3	62.3*	0.3	-17.6
COc1ccc(NC(=O)COC(=O)CNS(=O)(=O)c2ccc(F)c(F)c2F)cc1OC	-1.2	-11.0	-5.5	6.9	-0.3	14.6
COc1nccnc1NS(=O)(=O)c1ccc(N=Cc2c(C)[nH]n(-c3ccccc3)c2=O)cc1	-3.1	-7.1	-28.6	-1.0	0.2	19.9
O=c1[nH]c2ccc(NS(=O)(=O)c3ccc4ccccc4c3)cc2[nH]1	1.8	-1.7	41.6	-6.2	-0.1	8.4
O=C(CCc1nc2ccccc2c(=O)[nH]1)NCc1cccc(Cl)c1	-3.0	-0.7	-8.1	37.1	0.1	11.5
CC(C)(C)OC(=O)N1CCC(c2cc(=O)n3[nH]cc(C(=O)NC4CCCC4)c3n2)CC1	-0.3	6.8	-14.4	-1.4	0.0	50.6*
COc1ccc(C(=O)c2c(-c3cccc(C)c3)oc3ccc(N4CCOCC4)cc23)cn1	-0.6	27.7	22.7	1.0	0.5	3.7
CN1CCc2c(sc(NC(=O)c3ccc(S(=O)(=O)N4CCCCCC4)cc3)c2C(N)=O)C1	126.7*	-23.3	-15.2	1.3	32.6*	-146.0
Cn1c(=O)c(Nc2ccc(Cl)cc2)c2c3c(cccc31)C(=O)c1ccccc1-2	111.0*	x	19.1	x	x	-241.4
CCOC(=O)/C(C#N)=C\c1ccc2c(c1)OCO2	-0.9	-2.9	-13.6	-0.3	0.2	110.2*
Cc1ccccc1CC(=O)N1CCOCC1	-1.3	-2.7	10.0	-2.0	0.0	8.1
CC(C)N(C(=O)[C@H]1C[C@H](CC(=O)NCc2ccco2)C(=O)N2CCc3c([nH]c4cc(CCC(=O)N(C)C)ccc34)[C@]12C)C(C)C	-3.4	-3.8	9.5	7.1	0.0	59.7*
COCCN(C(=O)CSc1nnc(-c2ccccc2F)o1)c1c(N)n(Cc2ccccc2)c(=O)[nH]c1=O	0.0	-4.4	-0.4	4.3	-0.2	-5.1
COc1ccc(/C=C2\CN(Cc3ccccc3)C/C(=C\c3ccc(OC)c(O)c3)C2=O)cc1O	0.8	4.5	13.2	61.3*	-0.4	-4.8
O=C(N/N=C/c1ccc([N+](=O)[O-])s1)c1ccccc1Br	1.2	-3.5	3.0	-10.8	5.6*	-3.0
COc1cccc(CNC(=O)CN(c2cc(C)cc(C)c2)S(=O)(=O)c2c(C)noc2C)c1	0.0	8.0	5.1	4.7	0.9	-12.8
CCc1ccc(S(=O)(=O)NCC2(N3CCOCC3)CCCCC2)cc1	53.7*	8.2	4.1	-2.0	0.1	-21.7
COc1ccc(/C=N/NC(=O)c2ccn[nH]2)cc1COc1ccc(Cl)cc1	-1.4	-66.3	15.8	63.2*	0.1	-6.0
COc1ccc(C(CCN2CCCCC2)c2c(OC)cc(OC)c3c(-c4ccccc4)cc(=O)oc23)cc1 (stereo unspecified)	59.2*	-3.6	3.0	-8.5	2.1	-32.0
CCCCNC(=O)C1(C)CCCCN1Cc1ccc2ccccc2c1 (stereo unspecified)	x	16.2	x	-7.6	-0.2	x
CNc1nc2[nH]c(=O)c3c(c2s1)OC(N)=C(C#N)C3c1cccc(F)c1 (stereo unspecified)	103.2*	-10.2	29.1	16.8	-0.2	-157.2
CC(C)N1CCN(Cc2nc(-c3ccccc3)cs2)CC1CCO (stereo unspecified)	-2.6	-4.1	1.0	-2.6	0.3	82.0*
N=C1/C(=C\c2coc3ccc(O)cc3c2=O)C(=O)N=C2SC=CN12	151.7*	-63.6	2.5	-2.5	0.0	-87.9
Cc1ccc([N+](=O)[O-])cc1NC(=O)C1CCCC1	-0.6	15.3	-2.3	6.3	-0.1	2.2
SMILES	CRFR2-BP ag	FAS TE block	PfGluPho inh	H9c2 protect	aDG glyco act	CRFR2-BP antag
COc1ccc(/C=C(\NC(=O)c2ccc(C)cc2)C(=O)NCCN2CCOCC2)cc1	-0.3	0.1	-11.8	8.0	-0.1	7.8
CC(=O)N1CCc2c(sc(NC(=O)CS(=O)(=O)c3ccc(F)cc3)c2C#N)C1	-0.1	-5.2	-8.6	-5.4	-0.3	2.6
Cc1cc(S(=O)(=O)N2CCOCC2)ccc1OCC(=O)NCc1ccccn1	1.1	-4.6	-8.6	-0.9	-0.1	5.2
COc1cc(/C=C2\SC(=S)N(C(C(=O)O)c3ccccc3)C2=O)ccc1O (stereo unspecified)	52.7*	-4.3	-45.8	-1.9	0.1	-51.3
COc1ccc(C(=O)N/C(=C\c2ccc(Cl)cc2)C(=O)NCCN2CCOCC2)cc1	2.9	1.9	16.5	-0.5	0.0	7.7
CCOC(=O)COc1cccc(C2NC(=O)c3ccccc3O2)c1 (stereo unspecified)	0.6	-2.5	-15.1	82.7*	0.5	-0.4
COC(=O)c1ccc(Cn2nnc3c(=O)[nH]c(C4CCCN(S(=O)(=O)c5ccccc5)C4)nc32)cc1 (stereo unspecified)	0.0	11.8	10.7	60.9*	0.5	20.8
COc1ccc(N2CC(C(=O)Nc3nnc(Cc4ccccc4)s3)CC2=O)cc1 (stereo unspecified)	-0.5	-12.0	-4.1	5.9	-0.1	-7.0
COc1cc(C2(O)CCCCC2C)cc(OC)c1OC (stereo unspecified)	-1.0	-10.3	-13.4	0.5	0.1	-20.1
Cc1cc(OC(=O)c2ccccc2C(F)(F)F)c([N+](=O)[O-])c(=O)[nH]1	2.4	-8.6	-5.3	3.2	-0.3	7.5
Cc1ccc(N(C)S(=O)(=O)c2ccc(C)cc2)cc1	-0.5	7.6	18.9	-4.3	-0.2	12.7
O=C1NC(Cc2c[nH]c3ccccc23)C(=O)N1Cc1cccc2ccccc12 (stereo unspecified)	1.1	6.6	22.0	-4.2	1.1	50.8*
O=C(CNC(=O)C1CC1)Nc1ccc(F)c(F)c1F	1.4	-9.3	4.8	6.1	-0.1	-4.9
CCOC(=O)[C@@H]1[C@H]2COc3ccc(Br)cc3[C@@H]2N2C(=O)N(c3ccc(Br)cc3)C(=O)[C@@]12C	-0.4	36.8	10.4	-9.9	0.2	-10.5
Cc1cc(C(=O)NN)c(C)o1	-1.4	-7.8	-11.7	8.0	-0.2	-4.3
CCc1noc(C)c1C(=O)NNC(=O)c1ccc(N(CC)CC)cc1	1.1	0.5	-8.1	3.5	-0.1	-2.3
CCOc1ccc(NC(=O)N2CCC(c3nc4ccccc4[nH]3)CC2)cc1	3.2	-2.9	-9.5	-0.7	0.5	2.4
COc1ccc([C@@H]2C[C@H]3[C@@H](CN2S(=O)(=O)c2ccccc2)C(=O)C[C@@H](c2ccccc2)N3S(=O)(=O)c2ccc(C)cc2)cc1	2.6	27.3	2.6	-19.0	-0.1	11.0
CCOC(=O)C(C)/C(C)=N/NC(=O)c1cc2ccccc2cc1O (stereo unspecified)	3.1	-11.3	-5.5	60.6*	0.2	18.2
N=c1n(CC(=O)c2ccc(Br)cc2)c2ccccc2n1Cc1ccccc1	-0.2	16.7	52.0	-28.5	9.1*	-8.1
Cc1ccc(C)c(S(=O)(=O)N2CCN(C(=O)c3ccc(OCc4c(C)noc4C)cc3)CC2)c1	5.3	18.2	-1.3	-3.2	0.3	1.6
CCOC(=O)C1CCN(c2cc3c(cc2NC(=O)c2cc(OC)ccc2Br)n(C)c(=O)n3C)CC1	-6.4	20.3	8.3	39.2	-0.5	71.7*
